In all, about 290,000 compounds went through this assay and about 2,700 (0.93%) were called active. No rule for the calls is given here. What follows is part of a selection rich in actives, with near analogues and random picks from the rest.
Target: Eukaryotic translation initiation factor 4H (Homo sapiens) (UniProt Q15056)
Experiment: human eIF4H binding inhibitors, primary screen, translation initiation inhibitor project, biochemical, uHTS, fluorescence polarization (AID 2012);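 also: calls also rest on retests at 20 µM and on dose response follow-up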
Settings: eIF4H fluorescence polarization binding assay, stronger effect = higher value

| Structure (SMILES) | inhibition (at 35 µM) | inhibition (confirmation average, at 20 µM) |
| --- | --- | --- |
| COc1ccccc1NC(=O)CCC(=O)OC(C)C(=O)c1ccccc1 (stereo not given) | 1.3% (inactive) |  |
| COc1ccc(Nc2ccc([N+](=O)[O-])cn2)cn1 | 82% (inactive) | 20.1% |
| COC(=O)COc1ccc2c(=O)c(Oc3ccccc3Br)coc2c1 | 5.6% (inactive) |  |
| O=C(NCCN1CCOCC1)c1ccc(/C=C2\Sc3ccccc3N(Cc3ccc(F)cc3)C2=O)cc1 | -7.3% (inactive) |  |
| Cc1cc(CNC(=O)C2CCC(=O)N(CCc3ccc(Cl)cc3)C2)no1 (stereo not given) | -0.4% (inactive) |  |
| COc1ccc(NC(=O)CN(C)C(=O)CNC(=O)C2CCCCC2)cc1 | -4% (inactive) |  |
| CCCOc1ccc(/C=N/NC(=O)C2CC2)c(OCCC)c1 | -12.1% (inactive) |  |
| CCN(CC(=O)NCc1cccs1)C(=O)c1cccc(S(=O)(=O)Nc2ccccc2OC)c1 | 35.7% (active) | 53.9% |
| O=C(O)Cn1c(Cc2ccccc2)nc2ccccc21 | -6.9% (inactive) |  |
| Cc1ccc(C)n1C(Cc1ccccc1)C(=O)O (stereo not given) | 83% (active) |  |
| CSc1nc(-c2ccco2)nn1C(=O)CCc1ccccc1 | -7.7% (inactive) |  |
| O=C(NCc1ccccn1)c1cc(-c2ccccc2Cl)on1 | -3.2% (inactive) |  |
| Cc1cc(C)n2nc(SCC(N)=O)nc2n1 | -5.6% (active) | 113% |
| Cc1cccc(-c2nc3ccc(C(=O)NCCN4CCN(C)CC4)cc3nc2-c2cccc(C)c2)c1 | -1.5% (inactive) |  |
| COc1cccc(/C=N/NC(=O)CNC(=O)c2ccc(S(=O)(=O)N3CCOCC3)cc2)c1OC | 7.4% (inactive) |  |
| O=C(N/N=C/c1c(Cl)[nH]c2ccccc12)c1sc2ccccc2c1Cl | -8.2% (inactive) |  |
| COc1cccc(C2Nc3cccc4cccc(c34)N2)c1 | 59.9% (active) | 98.5% |
| CCC(=O)Nc1ccc(C(=O)NNC(=O)c2ccc(Cl)cc2)cc1 | 8% (inactive) |  |
| CC(Sc1nc(-c2ccccc2)cc(C(F)(F)F)n1)C(=O)Nc1ccc2c(c1)OCO2 (stereo not given) | 4.8% (inactive) |  |
| CCCc1cc(C(=O)Nc2ccc(Cl)cn2)cs1 | 2.5% (inactive) |  |
| Oc1ccc(N=Cc2sc3ccccc3c2Cl)cc1 | 105% (active) | 73.8% |

| Structure (SMILES) | inhibition (at 35 µM) | inhibition (confirmation average, at 20 µM) |
| --- | --- | --- |
| CN(C)S(=O)(=O)c1cccc(-c2nn(-c3ccccc3)cc2/C=C2\SC(=S)N(CC(=O)O)C2=O)c1 | 47.3% (inactive) |  |
| Cc1ccc(CNC(=O)CCS(=O)(=O)c2ccc3c(c2)CC(C)N3C(=O)C2CC2)o1 (stereo not given) | -4.8% (inactive) |  |
| Cc1cc(F)ccc1S(=O)(=O)N1CCCOC1CNC(=O)C(=O)NCCC1=CCCCC1 (stereo not given) | -0.8% (inactive) |  |
| O=C(NCc1cccnc1)c1ccccc1NC(=O)c1c(F)cccc1F | -10.7% (inactive) |  |
| Brc1ccc(CSc2ccc(-c3ccco3)nn2)cc1 | 61% (inactive) | -1.3% |
| COc1ccccc1C1=Nc2cccc3cccc(c23)N1 | 99.8% (active) | 108% |
| O=C(CCN1C(=O)c2ccccc2C1=O)Nc1cccc(F)c1 | 0.6% (inactive) |  |
| Nc1nc(-c2ccccc2)cc(-c2ccccc2)n1 | 0.4% (inactive) |  |
| CCC(C)Cn1c(O)cc2nn(-c3nc4ccccc4s3)c(=O)c-2c1C (stereo not given) | 89.6% (active) |  |
| COc1ccc(NS(=O)(=O)c2cc(NC(=O)/C=C/c3cc(OC)c(OC)c(OC)c3)ccc2N2CCCCC2)cc1 | -7.6% (inactive) |  |
| Cc1ccc(N2NC(=O)/C(=C/C=C/c3ccco3)C2=O)cc1C | 45.7% (inactive) |  |
| O=C(N/C(=C\c1ccc([N+](=O)[O-])cc1)C(=O)N1CCOCC1)c1cccc(Br)c1 | 7.9% (inactive) |  |
| CCOC(=O)C1C(c2ccc(O)cc2)NC(=O)NC1(O)C(F)(F)F (stereo not given) | -0.5% (inactive) |  |
| COCC1CCN(C(=O)C2CCC(=O)N(Cc3cccc(C(F)(F)F)c3)C2)CC1 (stereo not given) | -2.7% (inactive) |  |
| CCOc1cnc(C(=O)NNC(=O)c2ccccc2Br)o1 | 85.7% (active) | 95% |
| O=C(CN1CCCC1)N1CCN(c2ccccc2)CC1 | -11.2% (inactive) |  |
| CNc1nc(-c2ccccc2)cc(-c2ccccc2)n1 | -3.9% (inactive) |  |
| CCC(Oc1ccccc1C)C(=O)Nc1ccc(S(=O)(=O)Nc2cc(C)on2)cc1 (stereo not given) | -3.3% (inactive) |  |
| Cc1ccc(C)c(SCc2nc3sc(C(=O)O)c(C)c3c(=O)[nH]2)c1 | 2.9% (inactive) |  |
| CC1(OC(=O)CCc2ccccc2)C(=O)C=C2C=C(c3ccc(C#N)cc3)N(CCc3ccccn3)C=C2C1=O (stereo not given) | 35.9% (inactive) |  |
| O=C(OCC1O[C@@H](OC(=O)c2cc(O)c(O)c(O)c2)[C@@H](OC(=O)c2cc(O)c(O)c(O)c2)[C@@H](OC(=O)c2cc(O)c(O)c(O)c2)[C@@H]1OC(=O)c1cc(O)c(O)c(O)c1)c1cc(O)c(O)c(O)c1 (stereo not given in full) | 92% (active) |  |

| Structure (SMILES) | inhibition (at 35 µM) | inhibition (confirmation average, at 20 µM) |
| --- | --- | --- |
| COc1cccc(NC(=O)c2ccccc2N(Cc2ccccc2)S(C)(=O)=O)c1 | -8.4% (inactive) |  |
| COc1ccc(-c2nonc2NC(=O)c2oc3ccc(F)cc3c2C)cc1OC | -3.8% (inactive) |  |
| COC(=O)CCCC1=CC2=CC(=O)C(C)(OC(=O)c3cccs3)C(=O)C2=CN1CC1CC1 (stereo not given) | 45.8% (inactive) |  |
| COc1ccc(CC(=O)N/N=C(\C)c2ccccn2)cc1 | 7.3% (inactive) |  |
| COc1ccc(Cl)cc1NC(=O)CCS(=O)(=O)c1cc2c(cc1C)NC(=O)CO2 | 3.9% (inactive) |  |
| Cc1cc(C)n(Cc2cnc(N3CCOCC3)s2)n1 | -7.9% (active) | 107% |
| Cc1c(-c2ccccc2)nc(N)c(C#N)c1-c1cccs1 | 7.1% (inactive) |  |
| COc1ccc(-c2csc(Nc3ccc(O)cc3)n2)cc1 | 9.7% (inactive) |  |
| Cc1cccc(NS(=O)(=O)c2ccc(C(=O)NCC(C)(C)N3CCOCC3)cc2)c1C | -0.1% (inactive) |  |
| CN1CCc2c(sc3c2c(NCc2ccco2)nc2nnnn23)C1 | 68% (active) |  |
| CCOc1ccc(NC(=O)c2ccc(NC(=O)C3CCCO3)cc2)cc1 (stereo not given) | -9.4% (inactive) |  |
| COc1ccc(S(=O)(=O)N2CCOC2CNC(=O)C(=O)NCc2ccc(F)cc2)cc1 (stereo not given) | -9.2% (inactive) |  |
| CCCc1cc(=O)n2[nH]c(C)c(-c3ccc(Cl)cc3)c2n1 | 11.3% (inactive) |  |
| Cn1c(=O)c2ccccc2n(CC(=O)Nc2ccc3c(c2)OCCO3)c1=O | -5.6% (inactive) |  |
| O=c1nc2s/c(=C\c3ccco3)c(=O)n2nc1Cc1ccccc1 | 96.4% (active) |  |
| CCN1C(=O)/C(=c2\s/c(=C3\Sc4ccccc4N3C)c(=O)n2C)N(C)C1=S | -3% (inactive) |  |
| COc1ccc(Cl)cc1NC(=O)CCS(=O)(=O)c1ccc(Br)cc1 | 84.2% (active) |  |
| C=CCOc1cccc(CNCc2cccnc2)c1 | 10.5% (inactive) |  |
| COc1cccc(NC(=O)C2CCCN(c3ncnc4c3nc3n4CCCCC3)C2)c1 (stereo not given) | 2.9% (inactive) |  |
